# Sampled rows, rich in hits. Any-hit rate of the full collection: about 1.4%.
# AID504770 – growth inhibitors of E. coli YBA685 in a screen for V. cholerae RctB (chromosome II replication) inhibitors; E. coli YBA685 rctB-dependent plasmid, OD600 growth, 3 h; stronger effect = lower value; z-score (concentration not given with the values); actives 0.27% (n = 130,000); AID 504770; in the data active = z-score below about -2, passing the limit was not always enough
# Polio RdRp inh – poliovirus RNA polymerase inhibition. P03300. poliovirus polymerase elongation, fluorescence polarization; stronger effect = lower value. % elongation, % (compound at 16.7 µg/mL). actives 0.66% (n = 150,000); in the data active = % elongation below about 90%
# Mtb MenB inh – blocks the Mycobacterium tuberculosis MenB enzyme | P9WNP5 | MenB enzyme assay, absorbance read-out | inhibition, % (no concentration beside the values) | actives 0.43% (n = 100,000); in the data active = inhibition above about 21%, passing the limit was not always enough
# Target sequence (P9WNP5 whole entry, looked up): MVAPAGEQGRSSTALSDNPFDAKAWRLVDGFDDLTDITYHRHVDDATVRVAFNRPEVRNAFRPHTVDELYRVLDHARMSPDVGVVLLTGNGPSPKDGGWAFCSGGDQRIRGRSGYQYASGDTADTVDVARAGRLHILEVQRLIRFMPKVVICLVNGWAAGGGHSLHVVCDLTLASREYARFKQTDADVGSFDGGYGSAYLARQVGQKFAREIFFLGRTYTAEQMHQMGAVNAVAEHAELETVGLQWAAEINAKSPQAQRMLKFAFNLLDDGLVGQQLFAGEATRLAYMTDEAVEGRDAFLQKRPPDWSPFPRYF
# MbtI inh – inhibitors of Mycobacterium tuberculosis siderophore enzyme MbtI; P9WFX0; purified MbtI enzyme, fluorescence intensity read-out; inhibition, % (no concentration beside the values); actives 0.89% (n = 100,000); in the data active = inhibition mostly above about 56%, no sharp cut-off; inactive = mostly below about 77%
# An asterisk follows results filed as active; . = not tested or not shown.
SMILES,AID504770,Polio RdRp inh,Mtb MenB inh,MbtI inh
CCOc1ccc(CN2CCc3nc(N4CCN(c5ccccn5)CC4)ncc3C2)cc1OC,.,13*,.,.
COc1ccc2oc(C(=O)N(C)Cc3nc4ccccc4c(=O)[nH]3)c(C)c2c1,-0.1,102,-2,125
O=C(Oc1ccccc1OC(=O)c1ccccc1)c1ccccc1,-0.35,102,-34,10
S=c1[nH]nc(NCCc2ccc(Cl)cc2)s1,-0.15,.,.,.
COCCN1C(=O)C=CC1=O,-3.5*,100,.,62*
Fc1ccc(CN2CCCN(Cc3ccc(F)cc3)C2c2ccco2)cc1,-0.65,.,.,.
CN(C)S(=O)(=O)c1ccc2oc(=S)[nH]c2c1,1.3,88*,-30,77
COc1cccc(-c2noc(C3CCCN(S(=O)(=O)c4ccccc4F)C3)n2)c1 (centres undefined),-0.6,104,-73,-2
Cc1nc(C(=O)Nc2ccc(Cl)cc2)sc1C(=O)Nc1ccc(Cl)cc1,0.45,69*,5,64*
O=C(NC1CCCCC1)c1sc(=S)n2c1[nH]c(=O)c1ccccc12,1.9,98,2,96*
CCc1ccc(NC(=O)CSC2=NC3C(=O)N(C)C(=O)N(C)C3N2C)cc1 (centres undefined),0.55,105,-21,-3
Cc1ccc(C2Nc3ccccc3NC3=C2C(=O)CC(C)(C)C3)o1 (centres undefined),1.1,96,-37,18
O=S(=O)(c1ccc2oc(=S)n(CN3CCOCC3)c2c1)N1CCOCC1,-0.3,62*,-2,77
O=C(Cc1coc2cc(O)ccc12)OCC(=O)c1ccc2[nH]c(=O)[nH]c2c1,-0.35,72*,-12,-7
O=C(OC1CCOC1=O)c1ccc(S(=O)(=O)N2CCCc3ccccc32)cc1 (centres undefined),-0.45,99,-33,3
O=c1c2ccccc2n2c(=S)[nH]nc2n1Cc1ccccc1,-0.45,98,-106,38
O=c1c2c(-c3ccccc3)csc2nc2n1CCC2,0.15,106,-1,.
Cc1cc(C)c(S(=O)(=O)N2CCCCC2)cc1C,-0.1,.,.,.
Cc1ccc(Cc2c[nH]c(=S)s2)cc1,-1.3,103,-65,90*
O=C(Cc1ccc(F)cc1)Nc1cc(=O)[nH]c(=O)[nH]1,-0.25,98,6,1
[N-]=C=C1C(=O)N(CCc2ccccc2)C(=O)[C@H]([n+]2ccccc2)[C@H]1c1ccc(Cl)cc1,0.5,69*,-1,.
N#Cc1c(-c2ccccc2)cc(-c2ccccc2)nc1SCC(O)CS(=O)(=O)Cc1ccccc1 (centres undefined),.,80*,.,.
CCC(=O)n1nc(-c2ccco2)nc1SC,2,99,8,54*
Cc1cn([C@H]2C[C@H](N=[N+]=[N-])[C@@H](CO)O2)c(=O)[nH]c1=O,-2.5*,100,1,-21
NC1=NN=C(c2ccc3c(c2)OCCO3)CS1,1.1,98,15,16
SMILES,AID504770,Polio RdRp inh,Mtb MenB inh,MbtI inh
CCO/C=C1/C(=O)N(C)C(=O)c2ccccc21,-0.55,17,10,23
O=C(O)CCC(=O)c1ccc(Br)cc1,-3.1*,90*,.,-11
CCCn1c(=O)c2ccccc2n2c(=S)[nH]nc12,2.5,101,-30,75*
CCn1cc(C(=O)NCC(C)C)c(=O)c2cc(F)c(N3CCN(C(=O)c4ccco4)CC3)cc21,-0.3,101,3,25
CCOc1ccc(C2=C(C(C)=O)Sc3nnc(C)n3N2C(C)=O)cc1,.,79*,.,.
C/C=C(\C)CN1CCN(CCOCCO)CC1,0.6,100,-12,-10
N=C(N)Cc1c(Cl)cccc1Cl,3,.,.,.
CC(C)(Oc1ccccc1OC(=O)c1ccccc1)C(=O)CBr,0,102,.,62*
CCCCc1ccc(N2C(=O)C=CC2=O)cc1,-1.1,101,.,98*
O=C1C=CC(=O)N1c1cccc(Cl)c1,-4*,103,4,100*
Cc1[nH]c2ccccc2c1C(c1ccccn1)N1CCN(CCO)CC1 (centres undefined),0,103,.,18
Cc1cc(C)n(C(=O)C(C)NC(=O)c2ccccc2)n1 (centres undefined),0.1,104,23*,.
COC1=CC(=O)c2ccccc2C1=O,-2.6*,85*,-7,3
Cc1cc(C)c2c(=O)n(-c3ccccc3)[nH]c2n1,0.2,101,-49,52*
Cn1cnnc1S/C=C/C(=O)c1ccc(Cl)cc1,-1.3,102,-10,85*
CC1CC1C(=O)Nc1ccc2[nH]ncc2c1 (centres undefined),-1,103,13,-1
O=C1N=c2ccccc2=C1c1sc(=O)[nH]c1O,-0.45,96,-254,14
CN1C(=O)Cc2cc(S(=O)(=O)CCC(=O)Nc3cccc(C(F)(F)F)c3)ccc21,.,108,.,.
O=C1NC(=S)N(c2ccccc2)C(=O)/C1=C\c1ccoc1,-0.75,107,-21,69*
Cn1nc(C(=O)NCc2ccco2)c2c1-c1ccccc1SC2,-0.55,101,-8,-3
Cc1cc(C)nc(SCCN(C)C)n1,2,.,.,-5
O=C(Cn1cc(SCc2ccc(C(F)(F)F)cc2)c2ccccc21)N1CCCCCC1,.,115,.,.
O=S(=O)(c1cccc(Cl)c1Cl)N1CCN(c2ncccn2)CC1,1.9,106,-3,4
Nc1c(C(=O)NC2CCCCC2)sc(=S)n1-c1ccccc1,0.35,97,9,56*
O=C1/C(=C/c2cccnc2)SC(=S)N1C1CCCC1,0.2,.,-25,6
SMILES,AID504770,Polio RdRp inh,Mtb MenB inh,MbtI inh
O=C(Nc1ccccc1C(=O)O)c1ccccc1,-0.1,.,.,55*
CC(=O)NCc1ccc(C(=O)COC(=O)/C=C/c2ccc(C)o2)o1,0.65,100,-8,2
CC1=NN(c2cccc(C(=O)O)c2)C(=O)/C1=C/c1ccc(-c2cccc(Cl)c2C)o1,-0.45,90*,-17,38
O=C(N1CCOCC1)N1CCN(c2ccccc2F)CC1,0.05,102,-14,2
Cc1cc(C)n(N)c(=O)c1C#N,-0.25,100,-29,-17
COc1cccc(NC(=O)c2ccc(OC(=S)N3CCC(C)CC3)cc2)c1,-2.8*,106,1,.
Cc1ccc(OC(=O)c2ccno2)cc1,1.5,.,.,.
O=C1C=CC(=O)N1Cc1cccs1,-4.2*,.,.,.
Cc1scc(-c2ccccc2)[n+]1CCO,-0.25,104,-3,54*
CS(=O)(=O)c1ccc(NC(=O)c2ccc3c(c2)OCO3)cc1,-0.75,111,-17,7
COC(=O)c1c(O)cc(=O)[nH]c1N,0.15,99,-24,-4
Cc1ccc(NC(=O)C2CCN(c3ccc(N4CCOCC4)nn3)CC2)cc1C,0.4,.,.,.
CN1C(=O)CS/C1=C\C#N,-0.35,102,1,14
CCNc1nc(NCC)n2c(SCC(=O)Nc3ccc(CC)cc3)nnc2n1,-0.55,104,-68,87*
